# Source: paper PMC5540273 (PLoS ONE, 2017)
# How the values were obtained:
# Conditions in all cases: concentration: 1 μM, replicates: in singlicate; n = 1
# MAP3K3 = tested on: MAP3K3
# MAP3K4 = tested on: MAP3K4
# MAP4K2 = tested on: MAP4K2
# MAP4K3 = tested on: MAP4K3
# MAP4K4 = tested on: MAP4K4
# MAP4K5 = tested on: MAP4K5
# MAPKAPK2 = tested on: MAPKAPK2
# MAPKAPK5 = tested on: MAPKAPK5
# MARK1 = tested on: MARK1
# MARK2 = tested on: MARK2
# MARK3 = tested on: MARK3
# MARK4 = tested on: MARK4
# MAST1 = tested on: MAST1
# MEK1 = tested on: T1, MEK1
# T1 construct: gene MAP2K1
# MEK2 = tested on: T2, MEK2
# T2 construct: gene MAP2K2
# MEK3 = tested on: T3, MEK3
# T3 construct: gene MAP2K3
# MEK4 = tested on: T4, MEK4
# T4 construct: gene MAP2K4
# MEK5 = tested on: T5, MEK5
# T5 construct: gene MAP2K5
# MEK6 = tested on: T6, MEK6
# T6 construct: gene MAP2K6
# MELK = tested on: MELK
# 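Further: KINOMEscan kinase panel screen.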
SMILES,%Inh (MAP3K3) [%],%Inh (MAP3K4) [%],%Inh (MAP4K2) [%],%Inh (MAP4K3) [%],%Inh (MAP4K4) [%],%Inh (MAP4K5) [%],%Inh (MAPKAPK2) [%],%Inh (MAPKAPK5) [%],%Inh (MARK1) [%],%Inh (MARK2) [%],%Inh (MARK3) [%],%Inh (MARK4) [%],%Inh (MAST1) [%],%Inh (MEK1) [%],%Inh (MEK2) [%],%Inh (MEK3) [%],%Inh (MEK4) [%],%Inh (MEK5) [%],%Inh (MEK6) [%],%Inh (MELK) [%]
CS(=O)(=O)CCNCc1nc(-c2ccc3ncnc(Nc4ccc(OCc5cccc(F)c5)c(Cl)c4)c3c2)cs1.Cl [GW583340],0,4,0,0,0,0,4,0,0,0,0,0,0,0,0,0,3,57,0,0
CNc1nccc(-c2c(-c3ccc(F)cc3)ncn2CCCN2CCOCC2)n1 [SB-222516],0,17,0,0,0,8,0,0,0,9,0,35,20,0,12,15,23,46,0,24
COC(=O)c1c(-c2ccccc2)c2cc(Cl)ccc2c(=O)n1Cc1ccc(S(C)(=O)=O)cc1,26,0,3,13,0,0,24,0,0,0,0,0,0,0,29,9,10,0,4,0
CCc1nc(-c2cccc(N(C)S(=O)(=O)c3ccccc3)c2)c(-c2ccnc(Nc3ccc(N4CCN(C(C)=O)CC4)nc3)n2)s1 [GSK1645895],0,18,0,0,0,17,0,0,0,4,0,0,0,0,3,3,0,99.9,24,0
Cc1cc(N2CCC(NS(=O)(=O)c3ccc(F)cc3)CC2)nc(Nc2cccc(C#N)c2)n1.O=C(O)C(F)(F)F [GSK1653537],0,40,0,0,5,3,23,0,0,0,0,9,0,0,0,0,78,19,62,5
Cc1ccc(C)c(NC(=O)NCCNc2ccnc(Nc3ccc(F)cc3)n2)c1 [GSK1379878],0,0,0,0,0,0,0,0,0,0,0,9,0,0,0,11,0,43,0,4
COc1ccc(Nc2nccc(N3CCC(NC(=O)Nc4ccc5c(c4)OCO5)C3)n2)cc1 (centres unmarked) [GSK1379745],0,15,0,5,5,4,17,0,0,0,13,9,0,0,0,0,25,32,0,0
Nc1nc(-c2ccc3c(N)n[nH]c3c2)cc(N2CCCCC2)n1 [GSK2228768],0,2,0,0,0,0,3,0,0,0,0,0,0,0,0,2,0,8,0,0
Nc1nc(-c2ccccn2)c(-c2ccnc3ccccc23)s1 [GW548057],0,4,0,0,4,0,0,0,0,0,4,0,9,8,12,2,12,32,10,26
Cc1ccc(O)cc1Nc1cc(C(F)(F)F)nc2ccc(-c3ccncc3)cc12 [GW630823],0,0,0,0,0,0,0,0,0,9,0,4,0,0,5,0,0,0,0,0
